# Measurements as given in PubChem BioAssay (Tox21).
# Inconclusive results are not listed. Where a call stands in place of a potency, no number is given. The source made the active and inactive calls. Unless noted, calls come from the whole dose curve.
# Experiments:
# [1] = qHTS assay to identify small molecule antagonists of the sonic hedgehog signaling (Shh) pathway (AID 1259369); note: nearly all actives have a fitted effect of over 45% in size; note: potency is the fitted concentration of half-maximal effect
# Method in brief: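 NIH/3T3 stable Gli1-Luc clone, 2,000 cells/well, 4hr settle; cpd + conditioned medium 24hr; Luc reagent 30min RT; luminescence.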
# [2] = target: Estrogen receptor beta (Homo sapiens) (UniProt Q92731); assay: qHTS assay to identify small molecule agonists of the estrogen receptor beta (ER-beta) signaling pathway (AID 1259377; active = well fitted activation curve with a large enough effect in the signal ratio in the repeat runs, not every such curve was filed as active; the % refers to the signal ratio)
# Method in brief: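 Screening used GripTite ER-beta-UAS-bla cells held in 2% charcoal-stripped FBS medium. After overnight (16 hr) compound incubation at 37C, beta-lactamase activity was detected with a FRET substrate by fluorescence.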
# [3] = target: Estrogen receptor beta (Homo sapiens) (UniProt Q92731); assay: qHTS assay to identify small molecule antagonists of the estrogen receptor beta (ER-beta) signaling pathway (AID 1259378; active = well fitted inhibition curve with a large enough effect in the signal ratio in the repeat runs, not every such curve was filed as active; the % refers to the signal ratio; note: potency is the fitted concentration of half-maximal effect)
# Method in brief: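 Antagonist mode: compounds added to beta-lactamase reporter HEK293T ER-beta-UAS cells stimulated with E2 (1nM final), 16 hr at 37C. LiveBLAzer B/G FRET substrate, 2 hours room temperature, fluorescence read-out.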
# [4] = qHTS assay to identify small molecule agonists of the androgen receptor (AR) signaling pathway in the presence of an antagonist - cell viability counter screen (AID 1259379; active = well fitted curve in the direction sought with a large enough effect in the repeat runs; an effect the other way counts as inactive or inconclusive;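 note: MDA-kb2 human breast cancer cells carrying an MMTV luciferase reporter; series mostly up to about 92 µM; nearly all actives have a fitted effect of over 25% in size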)
# Method in brief: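 MDA-kb2 viability measured by CellTiter-Fluor fluorescence in the same wells as the luciferase signal; nilutamide 3.0uM final; 15-point compound titration; 16 hr at 37C.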
# [5] = qHTS assay to identify small molecule agonists of the estrogen receptor beta (ER-beta) signaling pathway - cell viability counter screen (AID 1259380; active = well fitted curve in the direction sought with a large enough effect in the repeat runs; an effect the other way counts as inactive or inconclusive; note: nearly all actives have a fitted effect of over 30% in size; note: potency is the fitted concentration of half-maximal effect)
# Method in brief: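 Measured: luminescence from CellTiter-Glo after 30 min at room temperature, added to wells already read for the LiveBLAzer FRET reporter (2 hr substrate); ER-beta-UAS-bla HEK293T cells had 16 hr compound treatment at 37C, 5% CO2.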
# [6] = target: Estrogen receptor (Homo sapiens) (UniProt P03372); assay: qHTS assay to identify small molecule agonists of the estrogen receptor alpha (ER-alpha) signaling pathway in the presence of an antagonist (AID 1259383); note: top concentration of the series differs between compounds; nearly all actives have a fitted effect of over 15% in size
# Method in brief: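 Quantitative HTS confirmation: compounds titrated at 15 concentrations onto estrogen-deprived VM7Luc4E2 cells carrying a four-ERE luciferase construct, with ICI-182,780 present at 10.0nM final. Signal is luminescence after 22hr exposure.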
# [7] = qHTS assay to identify small molecule antagonists of the estrogen receptor beta (ER-beta) signaling pathway - cell viability counter screen (AID 1259382; active = well fitted curve in the direction sought with a large enough effect in the repeat runs; an effect the other way counts as inactive or inconclusive;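 note: HEK293T cells carrying ER-beta-UAS-bla reporter stimulated with estradiol; series mostly up to about 92 µM; nearly all actives have a fitted effect of over 55% in size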)
# Method in brief: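 Readout: luminescence, CellTiter-Glo, same wells as bla assay. System: ER-beta-UAS-bla GripTite HEK293T, 2% charcoal-stripped FBS. Exposure: compounds plus 1nM 17-beta-estradiol, 16 hr, 37C.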
# [8] = qHTS assay to identify small molecule agonists or antagonists of the thyroid stimulating hormone receptor (TSHR) signaling pathway - wild type cell line counter screen (AID 1259384)
# Method in brief: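 Counter screen in untransfected Hek293: compounds (15-point titration, triplicate) plus phosphodiesterase inhibitor Ro20-1724 added after 18 h plating; 30 min RT. Intracellular cAMP via competitive d2/cryptate immunoassay, 1 h incubation.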
# [9] = target: Thyrotropin receptor (Homo sapiens) (UniProt P16473); assay: qHTS assay to identify small molecule antagonists of the thyroid stimulating hormone receptor (TSHR) signaling pathway (AID 1259385); note: nearly all actives have a fitted effect of over 20% in size
# Method in brief: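 Antagonist mode: compound-treated TSHR-expressing HEK293 cells were stimulated with 1.5 ng/mL TSH (final) in presence of Ro20-1724 for 30 min at RT. HTRF cAMP detection after 1 h; each compound tested at 15 concentrations, triplicate.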
# [10] = target: Androgen receptor (Homo sapiens) (UniProt P10275); assay: qHTS assay to identify small molecule agonists of the androgen receptor (AR) signaling pathway in the presence of an antagonist (AID 1259381); note: nearly all actives have a fitted effect of over 15% in size
# Method in brief: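 Luminescent ONE-Glo read, 30min at room temperature, follows 16hr compound exposure (15 concentrations) of MDA-kb2 cells at 37C, 0% CO2, with nilutamide added at 3.0uM final.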
# Estrogen receptor (Homo sapiens), sequence (P03372 whole entry, looked up): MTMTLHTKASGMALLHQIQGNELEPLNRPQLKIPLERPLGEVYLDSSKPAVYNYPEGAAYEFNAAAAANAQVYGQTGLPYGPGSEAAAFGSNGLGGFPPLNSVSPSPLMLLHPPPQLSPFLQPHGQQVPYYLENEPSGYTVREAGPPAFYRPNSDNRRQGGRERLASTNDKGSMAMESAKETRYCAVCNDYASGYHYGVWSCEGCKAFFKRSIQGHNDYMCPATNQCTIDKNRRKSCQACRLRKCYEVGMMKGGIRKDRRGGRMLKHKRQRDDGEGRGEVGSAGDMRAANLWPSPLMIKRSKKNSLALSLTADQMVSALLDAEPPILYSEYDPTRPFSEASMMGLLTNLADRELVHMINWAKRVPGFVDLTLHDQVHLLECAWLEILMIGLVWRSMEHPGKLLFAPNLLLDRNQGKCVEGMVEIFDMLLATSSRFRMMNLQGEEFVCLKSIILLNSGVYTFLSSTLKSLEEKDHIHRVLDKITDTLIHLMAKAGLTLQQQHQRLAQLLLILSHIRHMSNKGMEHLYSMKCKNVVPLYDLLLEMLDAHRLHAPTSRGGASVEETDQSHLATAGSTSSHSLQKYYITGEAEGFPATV
# Androgen receptor (Homo sapiens), sequence (P10275 whole entry, looked up): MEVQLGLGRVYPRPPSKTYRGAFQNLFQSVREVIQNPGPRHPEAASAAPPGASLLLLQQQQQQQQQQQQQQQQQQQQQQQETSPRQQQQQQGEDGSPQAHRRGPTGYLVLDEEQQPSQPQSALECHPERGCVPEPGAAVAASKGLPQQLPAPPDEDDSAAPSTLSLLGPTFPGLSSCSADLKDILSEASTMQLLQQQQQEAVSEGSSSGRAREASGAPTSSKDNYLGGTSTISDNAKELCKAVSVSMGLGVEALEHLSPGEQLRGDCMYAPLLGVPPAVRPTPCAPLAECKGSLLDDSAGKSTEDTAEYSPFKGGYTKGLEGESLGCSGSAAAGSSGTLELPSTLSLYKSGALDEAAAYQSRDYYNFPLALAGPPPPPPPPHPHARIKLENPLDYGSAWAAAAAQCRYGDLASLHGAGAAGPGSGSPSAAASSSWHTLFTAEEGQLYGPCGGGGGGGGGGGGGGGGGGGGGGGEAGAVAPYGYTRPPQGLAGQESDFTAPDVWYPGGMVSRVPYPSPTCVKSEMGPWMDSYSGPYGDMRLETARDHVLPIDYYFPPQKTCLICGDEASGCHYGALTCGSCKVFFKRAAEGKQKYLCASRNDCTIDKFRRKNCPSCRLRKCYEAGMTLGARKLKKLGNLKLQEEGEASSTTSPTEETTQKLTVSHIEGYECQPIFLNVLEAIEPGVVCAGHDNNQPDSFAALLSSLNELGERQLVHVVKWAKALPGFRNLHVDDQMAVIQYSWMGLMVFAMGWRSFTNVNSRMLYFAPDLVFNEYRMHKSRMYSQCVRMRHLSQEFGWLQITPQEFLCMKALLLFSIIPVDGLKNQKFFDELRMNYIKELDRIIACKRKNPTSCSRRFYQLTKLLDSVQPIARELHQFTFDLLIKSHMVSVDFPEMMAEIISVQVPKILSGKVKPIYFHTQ
# Thyrotropin receptor (Homo sapiens), sequence (P16473 whole entry, looked up): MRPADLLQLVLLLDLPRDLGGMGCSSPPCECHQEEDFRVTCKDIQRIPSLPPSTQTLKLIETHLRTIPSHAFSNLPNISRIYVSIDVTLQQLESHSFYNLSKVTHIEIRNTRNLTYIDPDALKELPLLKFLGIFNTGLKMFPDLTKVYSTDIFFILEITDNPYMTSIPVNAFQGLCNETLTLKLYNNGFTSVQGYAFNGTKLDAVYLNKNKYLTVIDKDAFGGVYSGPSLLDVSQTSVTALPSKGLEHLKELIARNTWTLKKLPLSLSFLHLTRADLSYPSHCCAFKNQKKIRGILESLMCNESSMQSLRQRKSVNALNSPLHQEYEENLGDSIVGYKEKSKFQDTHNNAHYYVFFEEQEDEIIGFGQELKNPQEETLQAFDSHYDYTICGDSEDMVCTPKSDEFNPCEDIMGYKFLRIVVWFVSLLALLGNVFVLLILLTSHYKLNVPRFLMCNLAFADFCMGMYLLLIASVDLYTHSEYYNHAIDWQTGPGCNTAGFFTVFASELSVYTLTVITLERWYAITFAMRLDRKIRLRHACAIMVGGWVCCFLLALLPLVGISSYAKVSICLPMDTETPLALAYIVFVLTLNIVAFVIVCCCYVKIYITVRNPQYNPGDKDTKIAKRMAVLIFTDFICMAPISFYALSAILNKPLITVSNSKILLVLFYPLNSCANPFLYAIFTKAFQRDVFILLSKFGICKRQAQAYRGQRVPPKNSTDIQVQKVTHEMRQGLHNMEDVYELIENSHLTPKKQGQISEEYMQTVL
# Estrogen receptor beta (Homo sapiens), sequence (Q92731 whole entry, looked up): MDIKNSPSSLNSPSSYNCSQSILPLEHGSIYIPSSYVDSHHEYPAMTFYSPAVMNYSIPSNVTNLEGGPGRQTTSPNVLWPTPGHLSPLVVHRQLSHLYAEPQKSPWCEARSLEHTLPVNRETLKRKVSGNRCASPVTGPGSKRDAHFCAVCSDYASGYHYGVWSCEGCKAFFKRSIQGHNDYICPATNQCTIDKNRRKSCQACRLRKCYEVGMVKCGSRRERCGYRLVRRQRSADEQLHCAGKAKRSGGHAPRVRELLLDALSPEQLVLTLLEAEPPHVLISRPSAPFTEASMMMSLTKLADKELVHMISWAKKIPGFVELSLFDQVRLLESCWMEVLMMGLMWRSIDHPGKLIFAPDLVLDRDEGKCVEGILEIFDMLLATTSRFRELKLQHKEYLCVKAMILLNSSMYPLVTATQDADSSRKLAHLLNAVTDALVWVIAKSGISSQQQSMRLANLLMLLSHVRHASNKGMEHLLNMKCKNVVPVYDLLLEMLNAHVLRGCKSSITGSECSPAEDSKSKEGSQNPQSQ
SMILES,Potency [1],outcome [2],Potency [3],Potency [4],Potency [5],Potency [6],outcome [7],outcome [8],Potency [9],Potency [10]
COc1ccc(S(=O)(=O)Nc2nnc(CC(C)C)s2)cc1,inactive,inactive,inactive,inactive,inactive,inactive,,,,
Cc1c[nH]c(=S)[nH]c1=O,inactive,inactive,inactive,,inactive,inactive,inactive,,,
Cc1cccc(C)c1NC(=O)CN1CCCCCC1,inactive,inactive,inactive,inactive,inactive,inactive,,inactive,inactive,
CCOC(=O)C1CC(=O)C(=C(O)C2CC2)C(=O)C1 (configuration not stated),inactive,inactive,inactive,inactive,,inactive,inactive,inactive,,
CCN[C@H]1CN(CCCOC)S(=O)(=O)c2sc(S(N)(=O)=O)cc21,inactive,inactive,inactive,,inactive,inactive,inactive,inactive,inactive,
CC(=O)O[C@H]1CC[C@@]2(C)C(=CC[C@@H]3[C@@H]2CC[C@]2(C)C(C(C)=O)=CC[C@@H]32)C1,inactive,inactive,inactive,inactive,,inactive,inactive,inactive,,inactive
CCC1(C)NC(=O)NC1=O (configuration not stated),inactive,inactive,inactive,inactive,,,inactive,inactive,,
CCCCCCCCCCCCCCCCOP(=O)([O-])OCC[N+](C)(C)C,inactive,inactive,inactive,inactive,,,,inactive,inactive,
CC(C)NCC(O)COc1ccc(CCOCC2CC2)cc1 (configuration not stated),inactive,inactive,inactive,,inactive,,inactive,,,
CCC(=O)c1ccc2c(c1)N(CCCN(C)C)c1ccccc1S2,inactive,inactive,26.6 µM (active),,,,,,,inactive
OC[C@H]1O[C@@H](O[C@H]2[C@H](O)[C@@H](O)[C@H](O)O[C@@H]2CO)[C@H](O)[C@@H](O)[C@H]1O,inactive,inactive,inactive,inactive,,inactive,inactive,inactive,inactive,inactive
COc1cc(C)ccc1C(C)C,inactive,inactive,inactive,inactive,,inactive,inactive,inactive,inactive,
CCCS(=O)c1ccc2nc(NC(=O)OC)[nH]c2c1 (configuration not stated),inactive,inactive,inactive,,inactive,,inactive,inactive,inactive,inactive
COc1ccc(Nc2ccc(OC)cc2)cc1,inactive,inactive,inactive,,inactive,inactive,inactive,inactive,,
CCCCCCCCOC(=O)CCCCCCCCC(=O)OCCCCCCCC,inactive,inactive,inactive,,,inactive,inactive,,,
ICCc1ccccc1,16.9 µM (active),inactive,inactive,,inactive,inactive,inactive,inactive,,
O=C(C(Cl)Cl)N1CCOC12CCCCC2,inactive,inactive,inactive,,inactive,inactive,inactive,inactive,inactive,

SMILES,Potency [1],outcome [2],Potency [3],Potency [4],Potency [5],Potency [6],outcome [7],outcome [8],Potency [9],Potency [10]
CO[Si](C)(C)OC,inactive,inactive,inactive,,inactive,inactive,inactive,inactive,inactive,
CN1CCN(c2c(F)cc3c(=O)c(C(=O)O)cn(CCF)c3c2F)CC1,inactive,inactive,inactive,inactive,,inactive,,inactive,inactive,
CC1=CC(=O)CC(C)(C)C1=O,inactive,inactive,inactive,inactive,inactive,inactive,,inactive,inactive,
Cc1nnc(SCC2=C(C(=O)O)N3C(=O)[C@@H](NC(=O)Cn4cnnn4)[C@H]3SC2)s1,inactive,inactive,inactive,,inactive,inactive,inactive,inactive,inactive,
O=C1Nc2ccc([N+](=O)[O-])cc2C1=O,inactive,inactive,inactive,,,,inactive,inactive,inactive,
CCCCC1CCC(=O)O1 (configuration not stated),inactive,inactive,inactive,,inactive,inactive,inactive,inactive,inactive,
O=C1C=CC(=O)O1,inactive,inactive,inactive,inactive,inactive,inactive,,inactive,inactive,
CCCCC(CC)COC(=O)COc1cc(Cl)c(Cl)cc1Cl (configuration not stated),inactive,inactive,inactive,inactive,,inactive,,inactive,,
CCOC(=O)[C@H](CCc1ccccc1)N[C@@H](C)C(=O)N1Cc2cc(OC)c(OC)cc2C[C@H]1C(=O)O,inactive,inactive,inactive,,inactive,inactive,inactive,inactive,inactive,
C=CCCC=C,inactive,inactive,inactive,,,inactive,inactive,inactive,inactive,
Nc1cccc(S(=O)(=O)O)c1,inactive,inactive,inactive,inactive,inactive,inactive,,inactive,inactive,
CC(C)C(=O)OC/C=C/c1ccccc1,inactive,inactive,inactive,inactive,,inactive,inactive,inactive,inactive,
Cc1onc(-c2ccccc2)c1C(=O)Cl,inactive,inactive,inactive,inactive,,,inactive,inactive,inactive,
Cc1cc2c(s1)Nc1ccccc1N=C2N1CCN(C)CC1,inactive,,,inactive,inactive,inactive,inactive,,,
CCOC(=O)CS,19.9 µM (active),inactive,,inactive,70.5 µM (active),,,inactive,inactive,
CC(C)(C)c1ccc(OC(=O)c2ccccc2O)cc1,inactive,,inactive,,,,,inactive,,
CCCCCCCCCC#N,24.2 µM (active),inactive,,,inactive,inactive,,inactive,,
